Source: PubChem BioAssay (National Center for Advancing Translational Sciences (NCATS))
CtBP-E1A inh: blocks the CtBP interaction with E1A; 340,000 tested, 0.49% active; activity change, % (test concentration not listed); AlphaScreen GST-E1A/His-CtBP binding, 1536-well; hits give low values; in the data active = activity change below about -65%; inconclusive = mostly about -30% to -63%
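Protein mix (5X: 125 nM each GST-E1A, His-CtBP) was incubated with pinned compound 2 h at 37 deg C in dark, in 50 mM Tris pH 8.0 buffer with 300 mM NaCl. Glutathione donor and nickel acceptor beads followed; AlphaScreen signal read after 1 h.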
TDP1 block: inhibitors of human tyrosyl-DNA phosphodiesterase TDP1 | Potency, µM (top dose mostly 130 µM), for the others: top-dose activity change, negative = inhibition, usual class: inhibitors | AID 485290 | 350,000 tested, 0.28% active | recombinant TDP1, AlphaScreen DNA substrate cleavage; note: potency is the fitted concentration of half-maximal effect; nearly all actives have a fitted effect of over 40% in size
Target sequence (Q9NUW8 whole entry, looked up): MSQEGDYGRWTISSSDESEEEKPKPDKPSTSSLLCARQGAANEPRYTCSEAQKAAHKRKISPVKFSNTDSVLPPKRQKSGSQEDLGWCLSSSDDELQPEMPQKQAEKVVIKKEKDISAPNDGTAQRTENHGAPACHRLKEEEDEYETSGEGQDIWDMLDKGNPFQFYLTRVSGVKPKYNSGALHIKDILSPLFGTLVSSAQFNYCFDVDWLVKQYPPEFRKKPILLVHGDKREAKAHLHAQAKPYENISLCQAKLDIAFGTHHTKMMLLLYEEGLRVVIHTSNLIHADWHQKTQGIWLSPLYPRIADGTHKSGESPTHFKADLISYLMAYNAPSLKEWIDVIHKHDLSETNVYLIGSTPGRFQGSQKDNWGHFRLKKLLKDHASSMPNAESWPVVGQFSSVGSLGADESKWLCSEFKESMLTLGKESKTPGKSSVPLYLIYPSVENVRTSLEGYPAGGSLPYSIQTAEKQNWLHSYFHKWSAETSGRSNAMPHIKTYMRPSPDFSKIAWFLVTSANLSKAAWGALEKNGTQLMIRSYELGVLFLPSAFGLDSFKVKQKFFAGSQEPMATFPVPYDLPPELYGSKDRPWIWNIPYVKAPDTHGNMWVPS
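Signal: AlphaScreen proximity between streptavidin donor and anti-FITC acceptor beads on intact substrate. Reaction: Tdp1 1 nM, substrate 15 nM final, 5 min RT after 15 min compound preincubation.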
DT40 TDP1 no CPT: qHTS for Inhibitors of human tyrosyl-DNA phosphodiesterase 1 (TDP1): qHTS in cells in absence of CPT. Potency, µM (top dose mostly 46.2 µM), without a hit: at the highest dose activity change, negative = growth inhibition, hits mostly inhibitors. 420,000 tested, 15% active. DT40 Tdp1-/- hTDP1 cells, no CPT, ATP luminescence, 48 h; note: potency is the fitted concentration of half-maximal effect; nearly all actives have a fitted effect of over 55% in size
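Camptothecin absent (DMSO only). Human TDP1-complemented DT40 knockout cells, 400 cells/well, 37 °C for minimum 48 hr; ATP measured via CellTiter-Glo, 30 min dark incubation, luminescence.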
TDP1 cell CPT: DT40-hTDP1 cell growth loss with CPT. chicken DT40 Tdp1-/-;hTDP1 cells + 20 nM CPT, ATP luminescence, 48 h. AID 686979. Potency, µM (series often up to 46.2 µM), without a hit: at the top dose activity change, negative = growth inhibition, usual class: inhibitors. 420,000 tested, 12% active; note: potency is the fitted concentration of half-maximal effect; nearly all actives have a fitted effect of over 55% in size
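Chicken DT40 Tdp1-/- cells stably complemented with human TDP1 were seeded at 400 cells/well in medium containing 20 nM camptothecin, exposed to pin-transferred compounds, and grown at 37 °C for at least 48 hr. Viability was read as ATP luminescence.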
IL1B secr inh: inhibitors of inflammasome signaling (IL-1 beta secretion). activity change, % at 57.5 µM. 360,000 tested, 4.7% active. THP-1 LPS/ATP IL-1B secretion, AlphaLISA, 16 h; hits give low values. AID 743279; in the data active = activity change below about -50%; inconclusive = mostly about -30% to -49%
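Secreted IL-1B measured by AlphaLISA bead assay after 16 h compound exposure of THP-1 cells; compounds (final up to 57.5 uM) added 1 h before LPS (250 ng/mL) and ATP (1.25 mM) stimulation; lower signal means less secretion.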
Six1-Eya2 inh: inhibitors of human Six1/Eya2 interaction; Q15475+O00167; AlphaScreen GST-Six1/His-Eya2 binding, biochemical; hits give low values; activity change, % (concentration not given with the values); 360,000 tested, 0.56% active; in the data active = activity change below about -65%; inconclusive = mostly about -30% to -63%
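AlphaScreen with GST-Six1 and His-Eya2 (5X mix: 250 nM and 500 nM), glutathione donor and nickel acceptor beads; buffer 50 mM Tris pH 8.0, 300 mM NaCl, 1 mM TCEP; 1 h at 37 C in the dark.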
The depositor's hits bear a star; ? = inconclusive; nt = no result given; [ ] = remark or other dose. In the library only some 18% were active in any assay of this set; here they are far more common. Unless noted, calls come from the whole dose curve; as a rule, active = well fitted curve in the direction sought with a large enough effect; inconclusive = small, poorly fitted or top-dose-only effect, or another doubt; inactive = no such curve, though single readings can be large; an effect the other way counts as inactive or inconclusive. % is set by controls: 0 for no effect and ±100 for the full control effect.

SMILES	CtBP-E1A inh	TDP1 block	DT40 TDP1 no CPT	TDP1 cell CPT	IL1B secr inh	Six1-Eya2 inh
Cc1csc(=O)n1CC(=O)OCC(=O)c1c(N)n(CC(C)C)c(=O)n(C)c1=O	1	0%	23µM*	?	12	-11
CCCCCCCNC(=O)C1(CC2CC(c3cccc(Br)c3)=NO2)CCN(C(=O)c2ccccc2)CC1 (stereo unspecified)	0	1%	?	?	-11	-3
Cn1c(SCc2cnc(-c3ccccc3)s2)nnc1C1COc2ccccc2O1 (stereo unspecified)	11	3%	-13%	-25%	-7	8
COC(=O)C1=C(C)N(Cc2ccccc2)C(=NCCN2CCOCC2)N[C@H]1CCc1ccccc1	nt	0%	23µM*	?	-18	-2
CC(C)C(C)NC(=O)CSc1ccc(S(=O)(=O)N2CCOCC2)cn1 (stereo unspecified)	0	0%	2%	-23%	-8	3
COc1ccc2c(c1)Cc1sc(NC(=O)c3cccs3)nc1-2	3	9%	21µM*	?	-13	3
O=C(Nc1ccc(F)cc1)N(CCCN1CCOCC1)Cc1cc2cc3c(cc2[nH]c1=O)OCCO3	-4	0%	?	8.2µM*	-16	10
COc1ccc(N2CCN(C(c3cc4cc(C)ccc4[nH]c3=O)c3nnnn3Cc3ccccc3)CC2)cc1 (stereo unspecified)	-20	9%	?	?	?	?
Oc1c(C(c2ccccc2)N2CCCC2)sc2nc(-c3ccco3)nn12 (stereo unspecified)	nt	-3%	-10%	-7%	nt	nt
COc1ccc(NC(=O)C2(C)CCN2Cc2ccc(C(C)C)cc2)cc1OC (stereo unspecified)	-4	nt	23µM*	18µM*	29	-8
O=C(CCCSc1ccccc1)Nc1ccc(Cl)c(S(=O)(=O)N2CCOCC2)c1	-7	-4%	18µM*	16µM*	-3	3
O=C1COc2ccc(C(=O)CCl)cc2N1	1	0%	1.6µM*	5.8µM*	-90*	4
CCOC(=O)CNC(=O)CSc1nc2c(C)cccc2cc1CC	0	3%	?	?	-98*	34
Cc1cccc(Cn2c(Sc3nc(C)cs3)nc3c2c(=O)[nH]c(=O)n3C)c1	4	5%	18µM*	?	26	1
Cn1c(SCc2nc(-c3ccccc3)no2)nnc1-c1cccs1	-3	-1%[56.1 µM]	2%	-22%	3	-4
Cc1cc(N2CCN(C)CC2)nc2ccc(NC(=S)NCCCN3CCc4ccccc4C3)cc12	-12	5%	?	?	-92*	-7
O=C(COC(=O)c1cccnc1Nc1cccc(C(F)(F)F)c1)NCc1ccc2c(c1)OCO2	6	4%	?	-22%	27	3
Cc1cc(C2(O)C(=O)Nc3ccccc32)ccc1F (stereo unspecified)	9	nt	2%	-30%	36	5
CCn1cc(CN2CCC(n3nccc3NC(=O)c3ccccc3OC)CC2)cn1	nt	0%	-1%	5%	-6	20
CCOC(=O)n1c(=O)n(Cc2ccc(OC)cc2)c2ccccc21	7	nt	16µM*	?	19	-8
Cc1cccc(C)c1OCC(=O)Nc1ccc2c(c1)C(=O)NC2=O	-11	2%	-1%	-15%	11	-5
COc1ccc(C(C(=O)NC2CCCC2)N(Cc2ccco2)C(=O)c2snc(C(N)=O)c2N)cc1OC (stereo unspecified)	1	nt	-5%	?	-59*	1
O=C(NCc1cccnc1)/C(=C\c1ccc(-c2cccc(Cl)c2)o1)S(=O)(=O)c1ccccc1	31	8%	5.2µM*	4.6µM*	-105*	5
Cc1oc(-c2ccc(Cl)cc2)nc1CN1CCCC(C(=O)NCCc2ccccc2)C1 (stereo unspecified)	nt	7%	5.8µM*	8.2µM*	nt	nt
O=C(CNC1CCCCCC1)Nc1ccccc1N1CCCCC1	3	2%	21µM*	?	-21	2
SMILES	CtBP-E1A inh	TDP1 block	DT40 TDP1 no CPT	TDP1 cell CPT	IL1B secr inh	Six1-Eya2 inh
COc1ccc(-n2cc(C#N)c(=O)n(Cc3ccc(F)cc3)c2=O)cc1	-1	3%	15µM*	21µM*	32	7
Cc1ccc(SCc2nc(-c3ccc(C(=O)NCc4ccccc4Cl)cc3)oc2C)cc1	nt	6%	9.2µM*	8.2µM*	nt	nt
Cc1c(NS(C)(=O)=O)cccc1-c1nc2ccccc2s1	nt	1%	?	?	nt	nt
CC(O)CC(C(=O)NNc1ccccc1)C(=O)NNc1ccccc1 (stereo unspecified)	-12	8%	-29%	17%	-15	-3
COC(=O)c1ccc2nc3c(cc2c1)[C@@H]1CCN2C(=O)CCC[C@H](C3)[C@H]12	0	nt	-1%	-6%	30	7
CCOC(=O)c1cccc(NC(=O)CC2C(=O)N(c3ccc(F)cc3)C(=O)N2C(C)C)c1 (stereo unspecified)	nt	6%	?	?	nt	nt
Cc1cccc(NS(=O)(=O)c2ccc(-n3cccn3)cc2)c1C	0	1%	7.3µM*	13µM*	-7	0
Cc1ccc(S(=O)(=O)N2C[C@@H]3[C@H]4CC[C@H](C4)[C@@H]3[C@@H](C)[C@@H]2c2cccn2Cc2ccccc2)cc1	-25	2%[56.1 µM]	?	-15%	-9	-12
Cc1cc(N2CCCC2)nc2ccc(NC(=S)NCCCN3CCC(C)CC3)cc12	-5	3%	?	?	-140*	-5
C=CCNC(=O)c1ccc2c3n(nc2c1)-c1ccccc1CO3	-4	4%	23µM*	15µM*	6	0
COc1ccc(-c2ccc(=O)n(CC(=O)Nc3ccc(OC)c(OC)c3)n2)cc1	nt	9%	-26%	?	nt	nt
CN1OC[C@@H]2CN[C@H](c3cccc(-c4cc(Cl)cc(Cl)c4)c3)C[C@@H]21	-6	nt	?	?	?	-5
O=c1[nH]c(=O)c2nc3c4ccccc4c4ccccc4c3nc2[nH]1	nt	nt	5.2µM*	8.2µM*	-7	?
COC(=O)c1c(N2C(=O)CC(Sc3ccccc3C(=O)O)C2=O)sc2c1CCCC2 (stereo unspecified)	-6	-8%	7.3µM*	?	13	-7
COc1cc(OC)c(/C=C/c2ccccn2)c(OC)c1	nt	nt	2.8µM*	3.2µM*	nt	nt
